# Among all 340,000 compounds or so, about 12,000 (3.5%) were called active. Roughly 18% stayed inconclusive and do not appear here. The call rests on the fitted dose curve; in most records, active means well fitted inhibition curve with a large enough effect; inconclusive means small, poorly fitted or top-dose-only effect, or another doubt; inactive means no such curve, though single readings can be large or run the other way. The full list was thinned out, with actives kept by preference.
# Experiment: qHTS Assay for Inhibitors of Hepatitis C Virus (HCV)
# Settings: Huh7.5.1 HCVcc-Cre infection, luciferase reporter, 44 h; series mostly up to 41.8 µM; activity change, negative = inhibition: at the top concentration
# Summary of the method: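 Seed cells (1,000/well) for 4 h; treat with compound and infect with HCVcc-Cre, moi about 0.5. Incubate 44 h, then detect luciferase activity.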
# On the % scale 0 is the no-effect control and ±100 the full control effect; potency means the concentration at half of the fitted maximal effect.
SMILES,"activity change, negative = inhibition",Potency
Cc1ccc(S(=O)(=O)NC(=O)Nc2nc(-c3ccc(F)c(F)c3)cs2)cc1,-7.66% (inactive),–
CC(=O)Nc1cccc(Nc2nc(-c3cccs3)nc3ccccc23)c1,–,11.2 µM (active)
C=CCn1c(SCC(=O)Nc2ccc(NC(C)=O)cc2)nc2sc(C)c(C)c2c1=O,-14.7% (inactive),–
O=C(CNc1ccccc1N1CCCC1=O)Nc1cc(Cl)ccc1-n1cncn1,0.824% (inactive),–
COc1ccc(OC)c(-c2csc(NC(=O)COC(=O)C3CC3)n2)c1,–,10 µM (active)
CCCCn1c(N)c(N(CC)C(=O)c2ccc(N(C)S(=O)(=O)c3ccc(C)cc3)cc2)c(=O)[nH]c1=O,6.7% (inactive),–
CCOc1ccc(S(=O)(=O)NCCC(=O)NCC(C)(C)N2CCOCC2)cc1,12.5% (inactive),–
O=C(CN1C2=NCCN2c2ccccc21)c1cccs1,-31.7% (inactive),–
Cc1cccc(N=C2NC(=O)/C(=C/c3cn(C)c4ccccc34)S2)c1,–,14.1 µM (active)
CN(C)S(=O)(=O)c1cccc(NC(=O)COC(=O)/C=C/c2cccs2)c1,7.42% (inactive),–
Cc1cc([N+](=O)[O-])c(=O)[nH]c1C,20.7% (inactive),–
O=C(Nc1ccc(Cl)cn1)c1cnn2cccnc12,10.6% (inactive),–
COC(=O)Cc1ccc(OC(=O)C2CCN(S(=O)(=O)c3ccc(OC)c(OC)c3)CC2)cc1,-4.2% (inactive),–
O=C(COC(=O)c1ccccn1)NNC(=O)c1ccc([N+](=O)[O-])cc1,-0.758% (inactive),–
CCOC(=O)c1c(-c2ccccc2)oc2ccc(OC(=O)N(C)C)cc12,–,10 µM (active)
Cc1[nH]c(=O)c(C(=O)/C=C/c2ccccc2)c2c1CCCC2,–,14.1 µM (active)
COc1cc(OC)cc(-c2c(C#Cc3ccsc3)c3cc(-c4ccc(OC)cc4F)ccc3n2C)c1,8.06% (inactive),–
Cc1ccc(SCC(=O)Nc2ccc3c(c2)OCCO3)cc1,0.0256% (inactive),–
CCOc1ccc(Br)cc1S(=O)(=O)Nc1ccc(S(=O)(=O)Nc2cc(C)on2)cc1,4.99% (inactive),–
CC1CCc2sc3nc(N4CCN(CCO)CC4)n4ncnc4c3c2C1 (centres undefined),–,20 µM (active)
Cc1nn(Cc2ccccc2)c(C)c1C(=O)N1CCN(CC(=O)Nc2ccccc2Cl)CC1,-5.14% (inactive),–
NS(=O)(=O)c1cccc(NC(=O)CSc2nc3ccccc3n2-c2ccccc2)c1,-21.2% (inactive),–
COc1cccc(/C=N/Nc2ncc(C(F)(F)F)cc2Cl)c1O,–,5.62 µM (active)
CCN(CC(=O)Nc1c(F)cccc1F)C(=O)Cc1cccs1,5.83% (inactive),–
NS(=O)(=O)c1cccnc1Nc1cccc(Cl)c1,-3.49% (inactive),–

SMILES,"activity change, negative = inhibition",Potency
O=C(CCNC(=O)c1ccccc1Cl)NN=Cc1ccco1,16% (inactive),–
CCOC(=O)N1CCN(CC(=O)c2c(C)[nH]c3ccccc23)CC1,3.72% (inactive),–
Cc1noc(C)c1CSCC(=O)Nc1ccc(Br)cc1Cl,-2.49% (inactive),–
CCC(=O)Nc1ccc(C(=O)CSc2nnc(CNc3ccc(Cl)cc3)o2)cc1OC,–,5.01 µM (active)
CC(C)(C)c1ccc(Oc2ccc(N)cc2)cc1,–,3.55 µM (active)
CC(C)c1ccc(C=NNc2ccc([N+](=O)[O-])cn2)cc1,-13.8% (inactive),–
COc1cccc(C(=O)NNC(=O)c2cccc(F)c2)c1,13.8% (inactive),–
Cc1ccc(Cn2c(C)c3cnn(CC(=O)NCCN4CCOCC4)c(=O)c3c2C)cc1,3.09% (inactive),–
COc1ccc(C(=O)NC2=NCCS2)c(OC)c1,-19.4% (inactive),–
CN(C)c1ccc(-n2cccc2/C=C2/SC(=Nc3ccc(F)cc3)NC2=O)cc1,-22% (inactive),–
Cc1ccc(CN2CCC(n3nccc3NC(=O)CCCc3ccccc3)CC2)o1,0.657% (inactive),–
CC(=O)Nc1ccc(-c2csc(NC(=O)Nc3ccccc3)n2)cc1,–,10 µM (active)
CCOC(=O)C1CCN(c2ccc(C(=O)O)cc2[N+](=O)[O-])CC1,12.9% (inactive),–
O=C(NNc1nc(N2CCCC2)nc(N2CCCC2)n1)c1ccccc1,-16.4% (inactive),–
CCCCNC(=O)Cn1nc(C)c(S(=O)(=O)N2CCOCC2)c1C,0.679% (inactive),–
Cc1ccc(NC(=O)Cn2c(C)csc2=O)cc1,11% (inactive),–
CC1CCN(c2ccc([N+](=O)[O-])c(SCCO)c2)CC1,–,10 µM (active)
Cc1ccc(NC(=O)CN(C)C(=O)Cn2nnc(-c3ccccc3)n2)cc1,4.12% (inactive),–
Cc1ccccc1Nc1nnc(C)c(=O)[nH]1,5.21% (inactive),–
Cc1ccc(NC(=O)CN(C)C(=O)c2cccc(S(=O)(=O)N3CCCC3)c2)cc1,3.18% (inactive),–
COc1ccc(N2CCN(C(=O)CCNC(=O)c3ccc(Br)cc3)CC2)cc1,-26.5% (inactive),–
CC(C)C[C@H]1CN([C@@H](CC(C)C)CN2CCC[C@@H]2CN2C(=O)C(=O)NC[C@@H]2Cc2ccccc2)C(=O)C(=O)N1CCc1ccccc1,-8.5% (inactive),–
COc1cccc(CNc2nc3nc4c(c(=O)n3[nH]2)CCC4)c1,8.96% (inactive),–
O=C(N/N=C/c1ccc(OC(=O)c2ccccc2Cl)cc1)c1ccc(O)cc1,-17.5% (inactive),–
Cc1ccc(Nc2c(O)nc[nH]c2=O)cc1C,8.83% (inactive),–

SMILES,"activity change, negative = inhibition",Potency
CC(C)N(Cc1ccccc1)C(=S)Nc1ccc(OC(F)F)cc1,-13.6% (inactive),–
Cc1ccc(NC(=O)CN(C)C(=O)c2ccc(Cl)c(S(=O)(=O)NCc3ccco3)c2)cc1,-9.16% (inactive),–
Cc1cccc(NC(=S)N2CCC(C(=O)c3ccc(F)cc3)CC2)c1,1.19% (inactive),–
CC(=O)Oc1cc2c(C(=O)NCCN3CCOCC3)c(C)oc2c2ccccc12,–,10 µM (active)
CCOc1c2ccc(C(=O)NC3CCCc4ccccc43)cc2nn1CC (centres undefined),–,3.55 µM (active)
CC(=O)Oc1ccc(-c2nc3c(C)cccc3c(=O)o2)cc1,-18.5% (inactive),–
CCCc1nc2ccccc2c(C(=O)OCC(=O)c2ccc3c(c2)NC(=O)CO3)c1CC,-18.7% (inactive),–
O=C(CSc1nccn1-c1cccc(F)c1)NC1CCCC1,-6.21% (inactive),–
COc1ccc(CC(=O)Nc2ccccc2NC(=O)c2ccco2)cc1OC,-1.79% (inactive),–
CCc1cccc(C)c1NS(=O)(=O)c1cc(Br)cnc1N,–,11.2 µM (active)
CCOC(=O)N1CCN(Cc2nc3cc(NC(C)=O)ccc3n2C)CC1,10.3% (inactive),–
COc1ccc(CCNC(=O)CSc2nc3[nH]ncc3c(=O)n2-c2cccc(C(F)(F)F)c2)cc1OC,-14.3% (inactive),–
CC(NC(=O)c1ccc(N2CCNCC2)c([N+](=O)[O-])c1)C12CC3CC(CC(C3)C1)C2 (centres undefined),17.7% (inactive),–
CCOc1cc(/C=C(\C#N)c2nc(-c3cccs3)c(NC(C)=O)s2)ccc1O,–,0.891 µM (active)
CC(C)(C)S(=O)(=O)N1Cc2cc(CO)cc(CCO)c2[C@H]1CCO,13.6% (inactive),–
O=C(Cc1ccccc1)NC(=S)Nc1ccc(N2CCCCC2)cc1,-1.27% (inactive),–
Nn1c(SCC(=O)NC2CCCc3ccccc32)nnc1C1CC1 (centres undefined),-12.4% (inactive),–
C/C=C/c1ccc(OCCOc2ccc(C=O)cc2OC)c(OC)c1,0.431% (inactive),–
Oc1ccc(/C=N/Nc2nc(-c3ccccc3F)nc3ccccc23)c(O)c1,–,11.2 µM (active)
O=C1CC2(CCCC2)C(=O)N1CN1CCN(S(=O)(=O)c2ccc(F)cc2F)CC1,-2.52% (inactive),–
CCN(C(=O)COC(=O)c1c(C)nn(-c2ccccc2)c1Cl)c1c(N)n(Cc2ccccc2)c(=O)[nH]c1=O,-29.1% (inactive),–
Clc1ccc(C2=CSC3=Nc4cccc5cccc(c45)N23)cc1,–,5.01 µM (active)
O=C(CCN1CCN(C/C=C/c2ccccc2)CC1)Nc1ccccc1Cl,-5.92% (inactive),–
Oc1ccc(-c2nnc(Nc3ccccc3)c3ccccc23)cc1,4.1% (inactive),–
CNS(=O)(=O)c1ccc(C(=O)NCC(=O)NCCc2ccc3c(c2)OCCO3)cc1,-10.8% (inactive),–

SMILES,"activity change, negative = inhibition",Potency
N=c1c2c(-c3ccccc3)c(-c3ccccc3)oc2ncn1Cc1ccco1,–,6.31 µM (active)
COc1cccc(CNS(=O)(=O)c2ccc3c(c2)CC(C)N3C(C)=O)c1 (centres undefined),-7.76% (inactive),–
COc1ccc(C2NCCCC2c2ccccc2)cc1 (centres undefined),1.92% (inactive),–
O=C(Nc1c[nH]c(=O)[nH]c1=O)OCc1ccccc1,6.8% (inactive),–
Cc1nc(-c2ccc(F)cc2)c(CC(=O)Nc2cccc(S(=O)(=O)N3CCOCC3)c2)s1,-22.3% (inactive),–
CSc1ncccc1C(=O)Nc1cccc(S(=O)(=O)N2CCOCC2)c1,1.96% (inactive),–
O=C(CCNC(=O)c1ccc(Cl)cc1)NC1CCCc2ccccc21 (centres undefined),-24.4% (inactive),–
O=C(COc1cccnc1[N+](=O)[O-])Nc1ccc(Cl)cc1F,2.37% (inactive),–
CC(C)(C)NCCCOc1ccc(Cl)cc1C(C)(C)C,–,5.01 µM (active)
COc1ccc2nc(N3C(=O)C(O)=C(C(=O)c4ccco4)C3c3ccco3)sc2c1 (centres undefined),0.823% (inactive),–
CNC[C@H](CC1CCCCC1)NC[C@H](NCCC1CCCC1)[C@H](C)O,–,11.2 µM (active)
Cc1ccc(OCC(O)CN2CCN(CC(O)COc3ccc(C)cc3Cl)CC2)c(Cl)c1 (centres undefined),–,25.1 µM (active)
CCOc1ccc(S(=O)(=O)Nc2cccc(C(=O)NCC3(N4CCCCC4)CCCCC3)c2)cc1,–,12.6 µM (active)
O=C(CCNC(=O)c1ccc(Br)cc1)Nc1cccc(S(=O)(=O)N2CCCCC2)c1,-9.26% (inactive),–
CCOc1ccc2oc(C(=O)N(CC)CC(=O)Nc3ccc(NC(C)=O)cc3)c(C)c2c1,-16.3% (inactive),–
COc1cccc(NC(=O)CN(C)C(=O)c2cc(C3CC3)nn2-c2ccccc2)c1,-21.5% (inactive),–
COc1cc(OC)cc(C(=O)NNC(=O)Cc2cccs2)c1,-4.33% (inactive),–
CN(C(=O)Cn1nnc(-c2ccc(F)cc2)n1)C1CCS(=O)(=O)C1 (centres undefined),-3.26% (inactive),–
COc1ccc(C(=O)NCc2ccccc2C)cc1S(=O)(=O)NC1CCCC1,-2.86% (inactive),–
COc1ccc(S(=O)(=O)N2CCOCC2)cc1NC(=O)CC1CC2CCC1C2 (centres undefined),2.91% (inactive),–
Clc1ncn(CCOc2ccccc2)c1Cl,29% (inactive),–
Cc1ccc(Oc2cnn(-c3ccccc3)c(=O)c2Br)cc1,10.5% (inactive),–
O=C(COC(=O)c1ccc([N+](=O)[O-])o1)NC12CC3CC(CC(C3)C1)C2,7.78% (inactive),–
Cc1cc(N/N=C/c2ccccc2F)c2ccccc2n1,-11.7% (inactive),–

# — PubChem BioAssay AID651820 (National Center for Advancing Translational Sciences (NCATS), 2012)
